Source: PubChem BioAssay AID1347165 (National Center for Advancing Translational Sciences (NCATS), 2019)
Where “and” joins values, the source holds several entries; their conditions need not be identical. Equal values may be shown once. Among all 220,000 compounds or so, about 5,700 (2.6%) were called active. Where a call stands in place of a potency, no number is given. Roughly 18% stayed inconclusive and do not appear here. The call rests on the fitted dose curve; in most records, active means well fitted inhibition curve with a large enough effect; inconclusive means small, poorly fitted or top-dose-only effect; inactive means no such curve, though single readings can be large or run the other way. This excerpt belongs to a sample that is enriched for actives.
Further: nearly all actives have a fitted effect of over 70% in size.
Potency means the concentration at half of the fitted maximal effect.

These molecules were tested against Lysine-specific demethylase 5B (Homo sapiens) (UniProt Q9UGL1) (assay: Primary screen for KDM5B Histone Demethylases FDH-coupled qHTS). Settings: FDH-coupled NADH fluorescence (FDH is formaldehyde dehydrogenase); series mostly up to 57.7 µM.
Chain of Lysine-specific demethylase 5B (Homo sapiens) (Q9UGL1 whole entry, looked up): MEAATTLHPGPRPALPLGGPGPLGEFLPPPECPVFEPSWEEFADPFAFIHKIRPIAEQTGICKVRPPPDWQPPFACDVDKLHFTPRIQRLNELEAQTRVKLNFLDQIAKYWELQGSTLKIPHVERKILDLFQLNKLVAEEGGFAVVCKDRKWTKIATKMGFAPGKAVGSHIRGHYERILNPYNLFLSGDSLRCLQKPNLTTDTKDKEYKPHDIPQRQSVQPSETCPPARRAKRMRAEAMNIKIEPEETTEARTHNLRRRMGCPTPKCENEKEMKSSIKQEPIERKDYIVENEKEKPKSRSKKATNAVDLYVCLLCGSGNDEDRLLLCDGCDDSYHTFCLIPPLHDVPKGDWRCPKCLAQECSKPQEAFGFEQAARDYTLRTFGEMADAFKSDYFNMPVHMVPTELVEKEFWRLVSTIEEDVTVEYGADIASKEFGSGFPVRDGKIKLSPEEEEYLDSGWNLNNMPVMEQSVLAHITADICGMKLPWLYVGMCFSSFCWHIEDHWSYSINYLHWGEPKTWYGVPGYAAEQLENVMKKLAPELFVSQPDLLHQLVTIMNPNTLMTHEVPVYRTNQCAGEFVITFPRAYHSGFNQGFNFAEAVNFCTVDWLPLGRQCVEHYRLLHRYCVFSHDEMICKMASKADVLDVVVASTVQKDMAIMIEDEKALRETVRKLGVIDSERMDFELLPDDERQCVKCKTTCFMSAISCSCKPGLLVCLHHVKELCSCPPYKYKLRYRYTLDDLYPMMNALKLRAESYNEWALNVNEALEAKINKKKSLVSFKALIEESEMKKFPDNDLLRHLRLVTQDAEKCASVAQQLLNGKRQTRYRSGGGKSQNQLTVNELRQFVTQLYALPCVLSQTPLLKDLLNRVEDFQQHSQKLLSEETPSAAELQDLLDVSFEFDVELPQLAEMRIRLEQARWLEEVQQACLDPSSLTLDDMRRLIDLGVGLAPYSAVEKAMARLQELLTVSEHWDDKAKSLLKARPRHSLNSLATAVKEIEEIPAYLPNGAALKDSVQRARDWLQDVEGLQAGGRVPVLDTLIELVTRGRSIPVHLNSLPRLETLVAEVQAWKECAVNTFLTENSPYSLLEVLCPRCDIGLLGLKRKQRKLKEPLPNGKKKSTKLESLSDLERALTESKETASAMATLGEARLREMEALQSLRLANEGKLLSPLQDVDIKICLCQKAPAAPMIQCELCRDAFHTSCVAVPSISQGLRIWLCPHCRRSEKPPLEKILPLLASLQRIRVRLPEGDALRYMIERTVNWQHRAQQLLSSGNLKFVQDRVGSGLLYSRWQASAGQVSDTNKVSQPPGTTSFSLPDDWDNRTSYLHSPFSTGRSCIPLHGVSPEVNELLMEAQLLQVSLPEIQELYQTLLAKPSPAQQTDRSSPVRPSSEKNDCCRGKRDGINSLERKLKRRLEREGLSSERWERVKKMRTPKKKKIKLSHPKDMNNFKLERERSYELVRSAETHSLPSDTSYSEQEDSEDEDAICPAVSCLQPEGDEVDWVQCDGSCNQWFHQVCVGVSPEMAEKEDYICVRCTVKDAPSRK
How it was run: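 Compound dilutions met 200 nM (final) KDM5BΔAP for 10 min at room temperature before substrate addition. The substrate mix held 12.5 µM H3K4me3 with cofactors 25 µM α-ketoglutarate and 50 µM Fe²⁺. NADH signal gain over 30 min defined activity.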
For `O=C(C1CCCC1)N1Cc2ccccc2CC2(CCCCN2CC2CCNCC2)C1` (stereo not drawn), the Potency was “inactive”. `CCc1noc(-c2cn(C3CCN(C(=O)c4ccc(Cl)cc4)C3)nn2)n1` (stereo not drawn) was tested, and the Potency was “inactive”. `Cc1ccc(CCC(=O)NCc2cccnc2)cc1` was tested, and the Potency was “inactive”. In the case of `N#C/C(=C/c1cccnc1)C(=O)NCCc1ccccc1`, the Potency is reported as “inactive”. For `O=C(NCc1ccnc2[nH]ccc12)c1ccc(F)cc1`, the Potency was 35.5 µM (active). `CC(C)(C)C(=O)NCCCC(=O)NCc1cccnc1` was tested, and the Potency was “inactive”. `Cc1ccc2c(c1)-c1c(cnn1CC(=O)N(C)c1ccccc1Cl)CO2` was tested, and the Potency was “inactive”. For `Cc1nc2c(c(NC3CC3)n1)CCN(C(=O)CCc1cccnc1)CC2`, the Potency was “inactive”. With `Cc1ccc(C(=O)N2C[C@@H](COc3ccccc3)[C@H](C(N)=O)C2)cc1` the Potency was “inactive”. For `Cc1nnn2c(C(=O)NC3CC3)cccc12`, the Potency was 35.5 µM (active). In the case of `COc1cc(CNC(=O)Cc2ccc(OC)c(OC)c2)ccn1`, the Potency is reported as “inactive”. In the case of `Cc1ccc(CN2CCOc3cc([S+](=O)([O-])N(C)C)ccc3C2)c(F)c1`, the Potency is reported as “inactive”. For `CC(=O)N[C@H]1CN(c2cncc(C(=O)N3CCCC3)n2)C[C@@H]1C1CC1`, the Potency was 28.2 µM (active). In the case of `O=C(c1ccsc1)N1CCN(c2nnc3ccc(C(F)(F)F)cn23)CC1`, the Potency is reported as “inactive”. `CCN(CC)c1nc2ccccc2nc1C(=O)Nc1ccc(C)c(C)c1` was tested, and the Potency was “inactive”. `O=C(Nc1c(-c2ccc(F)cc2)nc2ccccn12)c1cccc(F)c1` was tested, and the Potency was “inactive”. `CNC(=O)c1cccc(NC(=O)CC(C)(C(=O)O)c2ccccc2)c1` (stereo not drawn) was tested, and the Potency was “inactive”. In the case of `CC(C)n1ncc2cc(C(=O)N3CCCCc4ccccc43)cnc21`, the Potency is reported as “inactive”. In the case of `CCOC(=O)c1ccc(NC(=O)CCn2ccn3nc4c(c3c2=O)CCCC4)cc1`, the Potency is reported as “inactive”. With `CSCCC(NC(=O)[C@@H](NC(=O)c1ccc(F)cc1)C(C)C)c1nnc2ccccn12` (stereo partly drawn) the Potency was “inactive”. With `Cc1nc(-c2ccccc2)n(CC(=O)NCc2ccc(F)cc2)c(=O)c1CCO` the Potency was “inactive”. For `O=C(Cc1cccc(F)c1)NC1CCC(c2ccccc2)CC1` (stereo not drawn), the Potency was “inactive”. `CCc1noc(-c2cn(C3CCN(C(=O)c4cccc(OC)c4)C3)nn2)n1` (stereo not drawn) was tested, and the Potency was “inactive”. For `NC(=O)c1cccc(C(=O)N2CCC(c3nc4ccccc4o3)CC2)c1`, the Potency was “inactive”. With `COCCNC(=S)NC1CC(C)(C)NC(C)(C)C1` the Potency was “inactive”. `Cc1ccc(CNC(=O)c2c(O)nc3c(C)cccn3c2=O)cc1` was tested, and the Potency was “inactive”. In the case of `Cc1c(-c2ccc(Cl)cc2)nc2ccccc2c1C(=O)NC1CCCCCCC1`, the Potency is reported as “inactive”. With `COc1ccc(OC)c(NC(=O)Cn2ccc3ccc(Cl)cc32)c1` the Potency was “inactive”. For `O=C(Cn1cnc2c(Cl)cc(Cl)cc2c1=O)N(C1CCCC1)C1CCS(=O)(=O)C1` (stereo not drawn), the Potency was “inactive”. In the case of `CCOc1ccc(-c2nc(Cn3nnc(C(=O)NCc4ccc(Cl)cc4)c3N)c(C)o2)cc1OC`, the Potency is reported as “inactive”. `O=C(O)CC/C(=C/c1cccc(Oc2ccc(Cl)cc2)c1)c1nc2ccccc2s1` was tested, and the Potency was “inactive”. For `CC(=O)N1CCN(C(=O)CCC(=O)N2CCC(c3noc4cc(F)ccc34)CC2)CC1`, the Potency was “inactive”. For `Cc1cccc(C)c1-c1nc(C(=O)N2CCN(c3ncccn3)CC2)n2ccccc12`, the Potency was 31.6 µM (active) and 28.2 µM (active). In the case of `Cc1ccc(OCc2nc(C3CCN(C(=O)CCc4nc5ccc(Cl)cc5[nH]4)CC3)no2)cc1`, the Potency is reported as “inactive”. `CN(C)Cc1cn2c(=O)n(C)cc(-c3cccc(OCc4ccccc4)c3)c2n1` was tested, and the Potency was “inactive”. With `COc1ccccc1-c1cn(C)c(=O)n2cc(COc3ccc(C(=O)O)cc3)nc12` the Potency was “inactive”. `N#Cc1ccccc1Sc1ccccc1C(=O)NC1CCCCC1` was tested, and the Potency was “inactive”. For `COc1cccc(C(=O)N2CCC(C(NC(=O)c3ccccc3C)C(=O)NCC(C)C)CC2)c1` (stereo not drawn), the Potency was “inactive”. With `CNc1ncc(C(=O)N[C@@H]2COCC[C@@H]2OCc2c(C)noc2C)cn1` the Potency was 28.2 µM (active). For `CC(C)(C)c1ccnc(N[C@H]2CO[C@H]3[C@@H]2OC[C@@H]3NC(=O)CC2(CC(=O)O)CCCC2)n1`, the Potency was “inactive”. With `N#CCCNC(=O)CSc1nc(C2CC2)nc2ccccc12` the Potency was “inactive”. `CCc1cc(=O)oc2c(C)c(OCC(=O)NCCN3CCOCC3)ccc12` was tested, and the Potency was “inactive”. With `CC(=O)c1ccc(NC(=O)N2CCc3c(nc(-c4ccc(F)cc4)[nH]c3=O)C2)cc1` the Potency was 25.1 µM (active). For `COc1cccc(S(=O)(=O)NCc2ccc(C(=O)NCc3ccccn3)cc2)c1`, the Potency was “inactive”. In the case of `Cc1cc(C)c(-c2nc3ncccc3[nH]2)[nH]1`, the Potency is reported as 35.5 µM (active). For `CCc1nc2nccc(-c3ccco3)n2n1`, the Potency was 28.2 µM (active). With `Cc1ncc(CO)c2cc(-c3nc(-c4ccccc4F)no3)c(=O)oc12` the Potency was “inactive”. With `O=C(CCSc1nc2ccccc2s1)NCc1cc(F)cc(F)c1` the Potency was “inactive”. `c1cc(-c2nc3ccncc3[nH]2)ccn1` was tested, and the Potency was 126 µM (active) and 31.6 µM (active). For `Cc1[nH]c2ccccc2c1C(=O)C(C)Sc1nnc(C2CC2)o1` (stereo not drawn), the Potency was “inactive”. For `COc1cccc(-c2ncc3c(n2)OCCN(Cc2ccc(F)cc2F)C3=O)c1OC`, the Potency was “inactive”. For `COc1ccc(CNc2nc3c(c(=O)[nH]c(=O)n3C)n2Cc2ccccc2)cc1`, the Potency was “inactive”. `COc1ccc(-n2c3c(cc(-c4ncnn4-c4ccc(C)cc4C)c2=O)C(=O)CC(C)(C)C3)cc1` was tested, and the Potency was “inactive”. `CCCn1nc(C(=O)OCc2nc(N)nc(Nc3ccccc3C)n2)c2ccccc2c1=O` was tested, and the Potency was “inactive”. For `Cc1ccc(C2(O)CCN(C(=O)c3ccccc3-c3nn[nH]n3)CC2)nc1`, the Potency was “inactive”. For `COC(=O)c1sccc1S(=O)(=O)Nc1ccc(OC)cc1`, the Potency was “inactive”. `Cc1ccccc1N(C)C1CN(Cc2cccc3ccccc23)C1` was tested, and the Potency was “inactive”. For `Cc1ccc(C(=O)NC2CCN(C(=O)Nc3ccc(F)cc3)CC2)cc1`, the Potency was “inactive”. `CCN(C(=O)Cc1coc2ccc(C)cc12)c1ccccc1` was tested, and the Potency was “inactive”. For `COc1nccnc1NC1CCN(C(=O)NCc2ccccc2)CC1`, the Potency was 28.2 µM (active). For `O=C(/C=C/c1ccc(Cl)cc1Cl)Nc1ccc(-c2ccccc2)cc1`, the Potency was “inactive”. In the case of `COc1ccc(-c2nc(C3CC(=O)N(c4ccc(F)c(Cl)c4)C3)no2)cc1OC` (stereo not drawn), the Potency is reported as 31.6 µM (active). In the case of `Cc1ccccc1C(=O)NCc1nc(-c2ccc(Cl)cc2)no1`, the Potency is reported as “inactive”. In the case of `COc1cccc(N(CC(=O)NC2CCCC2)C(=O)Cn2nnc(-c3ccc(C)o3)n2)c1`, the Potency is reported as “inactive”. `CCNC(=O)NC(=O)C(C)Sc1nc(-c2ccccc2)c(-c2ccccc2)o1` (stereo not drawn) was tested, and the Potency was “inactive”. `Cc1cc(OCC(=O)N2CCN(c3ncccn3)CC2)ccc1Cl` was tested, and the Potency was “inactive”. In the case of `CCOC(=O)C(O)(c1ccc(N(CC)C(=O)Nc2ccc(Cl)cc2)cc1)C(F)(F)F` (stereo not drawn), the Potency is reported as “inactive”. With `CN(C)C[C@@H]1CN(S(C)(=O)=O)C[C@H]1NC(=O)c1ccc2ncccc2c1` the Potency was “inactive”. In the case of `Cc1ccc(C(=O)NCC(c2cccs2)N(C)C)cc1S(=O)(=O)N1CCOCC1` (stereo not drawn), the Potency is reported as “inactive”. With `Cn1cccc1CN1CCn2c(nn(-c3cccc(Cl)c3)c2=O)C1` the Potency was 63.1 µM (active). For `O=C(NC1CCCCC1)N1CCCCCC1c1nc(-c2cccnc2)no1` (stereo not drawn), the Potency was “inactive”. `Cc1ccc(NC(=O)CN(C)C(=O)c2nc(-c3ccccc3)oc2C)cc1` was tested, and the Potency was “inactive”. With `COc1ccc(OC)c(NC(=O)c2nc3ccccc3nc2N2CCCC2)c1` the Potency was “inactive”. For `Cc1c(C(=O)NCCN(C)C)oc2ccc(S(=O)(=O)N3CCCC3)cc12`, the Potency was “inactive”. For `Cc1cc(N2CCC(NC(=O)c3ccc(N(C)C)cc3)C2=O)ccc1F` (stereo not drawn), the Potency was “inactive”. `O=C(NC(=S)NC1CCCCC1)c1ccc(Cl)cc1` was tested, and the Potency was “inactive”. `O=C(c1ccc2cc[nH]c2n1)N1CCOCC1` was tested, and the Potency was 126 µM (active). `Cc1ccc2ncc([N+](=O)[O-])cc2c1` was tested, and the Potency was “inactive”. In the case of `CN(c1ccccc1)S(=O)(=O)c1ccc(NC(=O)COc2ccccc2)cc1`, the Potency is reported as “inactive”. For `CNc1nc(N2CC[C@H](N3CCN(C)CC3)[C@H](CCC(=O)O)C2)ncc1F`, the Potency was 14.1 µM (active). For `CC(C)(C)c1cc(NC(=O)Nc2cc(Cl)cc(Cl)c2)no1`, the Potency was “inactive”. In the case of `O=C(Nc1cccc(Cl)c1)N1CCN(c2cc(=O)n3nc(-c4ccco4)sc3n2)CC1`, the Potency is reported as “inactive”. `Cc1ccc(CNC(=O)Cn2c(=O)ccc3cc(S(=O)(=O)N4CCC(C)CC4)ccc32)o1` was tested, and the Potency was “inactive”. `CN(C)C(=O)CN1C(=O)c2ccccc2C1c1cn(C)c2ccccc12` (stereo not drawn) was tested, and the Potency was “inactive”. `COC(=O)[C@@H]1Cc2c([nH]c3ccccc23)[C@H]2C[C@H](NCCNC(C)=O)C[C@@H](c3ccc(C)cc3)N21` was tested, and the Potency was 17.8 µM (active). `Cc1oc(-c2cccs2)nc1CC(=O)N1CCCC1c1ccccc1` (stereo not drawn) was tested, and the Potency was “inactive”. With `CC(Sc1nc(N)cc(N)n1)C(=O)c1ccc(Cl)cc1` (stereo not drawn) the Potency was “inactive”. With `CCOCC(=O)Nc1nn(-c2cccc(F)c2)c2cccc(N3CCOC3=O)c12` the Potency was 28.2 µM (active). With `Cc1ccc2[nH]cc(CCNC(=O)c3ccc(F)c(F)c3)c2c1` the Potency was “inactive”. `COC(=O)c1ccc(C(=O)OCc2nc(N)c3ccccc3n2)cc1` was tested, and the Potency was “inactive”. With `O=C1COc2ccc(Nc3ccccc3F)nc2CN1Cc1ccccc1F` the Potency was 35.5 µM (active). `C#Cc1cccc(NS(=O)(=O)c2ccc(OC)c3ncccc23)c1` was tested, and the Potency was “inactive”. With `O=C(c1ccoc1)N1CCC(Oc2ncccc2C(=O)N2CCOCC2)C1` (stereo not drawn) the Potency was “inactive”. For `Cc1cc(C(=O)NCCc2ccc(Cl)cc2)c(C)o1`, the Potency was “inactive”. In the case of `CNc1ccc(OC2CCN(C(=O)NCCc3ccccc3)CC2)nc1`, the Potency is reported as 28.2 µM (active). In the case of `O=C(O)CCn1ncc2cc(OC3CCN(C(=O)C4CCCC4)CC3)ccc21`, the Potency is reported as “inactive”. For `Cc1cccc(NN)c1C`, the Potency was “inactive”. With `Cn1c(=O)c2c(nc(SCC(=O)Nc3ccccc3)n2Cc2ccccc2Cl)n(C)c1=O` the Potency was “inactive”. In the case of `COc1ccc(CNC(=O)c2cc3n(n2)CC(c2ccc4c(c2)OCO4)OC3)c(OC)c1` (stereo not drawn), the Potency is reported as 31.6 µM (active). `CN(C)c1ncccc1CNC(=O)Cc1ccccc1F` was tested, and the Potency was “inactive”. With `O=C(Nc1cccc(F)c1)c1cc2n(n1)CC(c1ccc(Cl)cc1)OC2` (stereo not drawn) the Potency was 22.4 µM (active). For `COc1ccccc1-c1cc(C(=O)NCc2cnn(C)c2)c2c(c1)N(C)CCO2`, the Potency was 28.2 µM (active). With `NC(=O)c1ccc(OC2CCN(C(=O)CCc3ccccc3)C2)nc1` (stereo not drawn) the Potency was “inactive”.
